The text below walks through data of PubChem BioAssay AID1259343 (VanderVen Lab, College of Veterinary Medicine, Cornell …, 2017).

A word on the inhibition: it is the drop in the measured response relative to a control, in per cent.

Out of some 6,200 compounds screened, about 2,900 (47%) were called active. So high a share suggests a set chosen from earlier hits. This is one part of the list. A number with no mark means an inactive call. Cut-off read from the data, not from the text of the source: active = inhibition above about 50%; inactive = the rest.

This assay can be described thus: Mycobacterium tuberculosis growth inhibition, primary screen (AID 1259343). The settings on record: inhibition: at 10 µM, stronger effect = higher value; outcome: 10 uM.
As for `O=[N+]([O-])c1cnc2ccc3ccccc3c2c1`, the inhibition is 96.6% (active).

Consider `c1ccc2c(c1)OCC(CSc1nnnn1C1CCCC1)O2` (stereo not given), for which the inhibition is 96.2% (active).

On to `COc1cccc(CNC(=O)N(C)Cc2ccc(C(C)C)cc2)c1`, for which the inhibition was 85.7% (active).

For the compound `CC(=O)Nc1ccc(NC(=O)Cn2nc(C)c([N+](=O)[O-])c2C)cc1`, the inhibition was 92.6% (active).

For the compound `O=S(=O)(Nc1ccc(F)cc1F)c1cccc(F)c1`, the inhibition was -36.4%.

On to `CC1(C)CN=c2s/c(=C\c3ccc(Cl)cc3)c(=O)n2C1`, for which the inhibition is 31.2%.

With `O=C(NC(c1ccccc1)c1ccc2ccccc2n1)C1CCN(Cc2ccc(Oc3ccccc3)cc2)CC1` (stereo not given), the inhibition was 56.5% (active).

As for `NC(N)=NN=CC(Cl)=Cc1ccccc1`, the inhibition was 85.8% (active).

Consider `CCCCCCNC(=O)n1cc(F)c(=O)[nH]c1=O`, for which the inhibition was 97% (active).

In the case of `O=C(CC1CC2CCC1C2)N1CCN(c2ccccc2O)CC1` (stereo not given), the inhibition was 85.9% (active).

On to `Cc1cccc(C)c1OCC(O)Cn1cnc2ccc(Br)cc2c1=O` (stereo not given), for which the inhibition is 33.4%.

Take `NC(=O)c1ccc(C(=O)N2CCC(=Cc3ccccc3)CC2)cc1`: the inhibition is -6.19%.

For the compound `CCN=c1scc(-c2ccc(C)cc2)n1N=C(C)c1ccc(C)o1`, the inhibition was 42.6%.

As to `CC(=O)Nc1nc(-c2ccc(C)cc2)c(-c2ccccc2)s1`, the inhibition was 86% (active).

For the compound `CCCn1nc(C(=O)NC(C)c2nnc3n2CCC3)ccc1=O` (stereo not given), the inhibition is 3.57%.

In the case of `CC(NC(=O)c1ccc(-c2cccc(Cl)c2)s1)C(C)(C)C` (stereo not given), the inhibition was 50% (active).

With `Cc1cc(OCC(=O)Nc2ncn[nH]2)c(C)cc1Br`, the inhibition was 71.5% (active).

Consider `Cc1cccc2nc(-c3ccc(C(C)(C)C)cc3)c(NC(C)(C)C)n12`, for which the inhibition was 73.6% (active).

With `CC(C)Sc1n[nH]c(=S)s1`, the inhibition is -48.8%.

`CCOC(=O)C1=C(O)CSC1=Nc1ccc(Cl)cc1`: the inhibition is 16.2%.

`O=C(CSc1ncnc2c1cnn2-c1ccc(F)cc1)Nc1ccon1`: the inhibition is 68.2% (active).

Turning to `Cc1ccccc1-c1cnnc(NCCCn2ccc3ccccc32)n1`, the inhibition was 32.6%.

Consider `CCCCCCCCc1ccc(CCC(N)(CO)CO)cc1`, for which the inhibition is 92% (active).

Take `CCCOC(=O)c1ccc(NC(=O)c2cc(CCC)[nH]n2)cc1`: the inhibition is 65% (active).

Consider `CC(Sc1ncnc2c1nnn2-c1ccc(F)cc1)c1ccccc1` (stereo not given), for which the inhibition was 82.1% (active).

With `COc1ccc(NC(=O)c2ccc3c(c2)NC(=O)C(C)S3)cc1` (stereo not given), the inhibition is 57.4% (active).

Turning to `Nc1ccc(C(=O)Oc2ccccc2)c(O)c1`, the inhibition is 98.9% (active).

In the case of `Cc1ccc(-c2n[nH]c(=S)c3ccccc23)cc1`, the inhibition is 32.5%.

For the compound `O=c1cc(O)c2ccccc2o1`, the inhibition is -50.4%.

Consider `Cc1ccc(-c2nc(-c3ccc(Br)cc3)no2)cc1`, for which the inhibition was 11.5%.

Turning to `O=S(=O)(c1cc(Cl)cc(Cl)c1O)N1CCOCC1`, the inhibition is 19.4%.

`CC1NC(=S)N(c2ccc(-c3cn4ccsc4n3)cc2)C1=O` (stereo not given): the inhibition is 46.5%.

Consider `c1cc2c(cc1-c1csc(NCC3CCC3)n1)OCCCO2`, for which the inhibition is 3.11%.

Regarding `COc1ccc(C(=O)c2ccc(O)cc2)c(O)c1O`, the inhibition was 55.4% (active).

`Cn1c(Sc2ncc(-c3ccc(F)cc3)[nH]2)c(C#N)c(=O)n(C)c1=O`: the inhibition is -14.4%.

Take `O=C(CCc1nnc(Cc2ccc(-c3ccccc3)cc2)o1)NCCc1ccccn1`: the inhibition is 50.7% (active).

On to `Cc1ccc(-c2nnn(CC(=O)N3CCCCCC3)n2)cc1`, for which the inhibition is 15.3%.

As for `CCC(C)NC(=O)c1cnc(N2CCN(c3ccccc3[N+](=O)[O-])CC2)nc1OC` (stereo not given), the inhibition is 2.36%.

`CCc1c(C)nc(-n2nc(C)cc2NC(=O)c2ccc(C)c(C)c2)[nH]c1=O`: the inhibition is 42.5%.

As to `Cn1c(=NN=Cc2ccc(OC(F)F)cc2)sc2ccccc21`, the inhibition was -24.6%.

On to `CCc1ccsc1CNC(=O)c1sccc1Br`, for which the inhibition is 24.1%.

Turning to `O=[N+]([O-])c1cc(Cl)ccc1NS(=O)(=O)c1cccc(C(F)(F)F)c1`, the inhibition was -1.17%.

On to `O=C(Nc1ccc(Oc2ccccc2F)cc1)C1CCN(C(=O)c2ccncc2)CC1`, for which the inhibition is 90.8% (active).

Regarding `O=C(Nc1ccc(-c2ccccc2)cc1)N[C@@H](Cc1ccccc1)C(=O)N1CCC(C(=O)N2CCCCC2)CC1`, the inhibition was 76.3% (active).

Regarding `COc1ccc2oc(=O)cc(-c3cc4cc(Br)ccc4o3)c2c1`, the inhibition is -2.37%.

As for `CC(=O)c1ccc(OCc2cc(C(=O)N(C)Cc3ccon3)no2)cc1`, the inhibition is 80.4% (active).

For the compound `Clc1ccc(CNc2c3c(nc4nncn24)CCC3)cc1`, the inhibition was 54.3% (active).

On to `NCC[C@H](O)C(=O)N[C@@H]1C[C@H](N)[C@@H](O[C@H]2O[C@H](CN)[C@@H](O)[C@H](O)[C@H]2O)[C@H](O)[C@H]1O[C@H]1O[C@H](CO)[C@@H](O)[C@H](N)[C@H]1O`, for which the inhibition is 98.7% (active).

Consider `COCCNC(=O)Cc1cc(-c2cc3ccccc3o2)on1`, for which the inhibition is 34.7%.

For `COc1ccc(-n2nnc3c(SCC(=O)Nc4ccccc4)ncnc32)cc1`, the inhibition is 68.2% (active).

For `Cc1cccc(-n2cc(CN3CCN(C(=O)c4ccco4)CC3)c(-c3cccc(F)c3)n2)c1`, the inhibition is 24.8%.

`CCCCNC(=O)CSc1nnc(Nc2ccc(CC)cc2)s1`: the inhibition was 45.2%.

On to `C=CCSc1nn2c(=O)c3ccccc3nc2s1`, for which the inhibition is 97.6% (active).

Consider `O=P(NCc1ccccc1)(Oc1ccccc1)Oc1ccccc1`, for which the inhibition was 81.5% (active).

For `NC(=O)C(c1ccc(F)cc1)N1CCOC(c2ccc(F)cc2)C1` (stereo not given), the inhibition is -5.29%.

With `CC(C)(C)CC(C)(C)c1ccc(O)c(Cc2ccc(Cl)cc2Cl)c1`, the inhibition was 72.6% (active).

As for `CCCOc1ccc(C2c3c(oc4ccc(C)cc4c3=O)C(=O)N2c2nccs2)cc1` (stereo not given), the inhibition is -18.8%.

For `CC(C)C1(CNC(=O)c2ccc(Br)s2)CC1`, the inhibition is 95.1% (active).

With `CN=c1scc(-c2ccccc2F)n1N=Cc1cccc(F)c1`, the inhibition was 98.1% (active).

For `CC(=O)c1cc(Cl)ccc1OCC(=O)Nc1ccc(C)cc1Br`, the inhibition is 29.6%.

With `CCC(O)c1ccc(OCCCC(C)(C)C#N)cc1` (stereo not given), the inhibition was 90.6% (active).

Take `CC(=O)Nc1nc(COc2ccc(Cl)cc2Br)cs1`: the inhibition is 41.2%.

Regarding `O=C(CCNc1ccc(Cc2ccncc2)cc1)c1ccc2c(c1)OCO2`, the inhibition is 84.6% (active).

Consider `FC(F)(F)CCc1ccnc(N[C@@H]2C[C@H]2c2ccccc2)n1`, for which the inhibition was 30.5%.

Turning to `COc1ccc(S(=O)(=O)Oc2cccc(CNCc3ccc(F)cc3)c2)cc1`, the inhibition is 30.6%.

For the compound `CS(=O)(=O)c1nc(-c2ccc(F)cc2)cc(C(F)(F)F)n1`, the inhibition is 101% (active).

Take `COc1cccc(-c2ccccc2NC(=O)C2CCN(Cc3cc4ccccc4[nH]3)CC2)c1`: the inhibition is 17.3%.

On to `CC1(C)[C@H]2CC[C@@H](CNC(=O)c3cc(=O)n(-c4ccccc4)[nH]3)[C@@H]1C2`, for which the inhibition is 23.3%.

As for `Cc1ccccc1C1c2ccsc2CCN1C(C)C(=O)N1CCCN(S(=O)(=O)c2ccc(C(C)(C)C)cc2)CC1` (stereo not given), the inhibition is 77.4% (active).

With `CC(C)(C)C(=O)NC(=S)NC1=CC2N=C(c3ccncc3)OC2C=C1` (stereo not given), the inhibition is 54.2% (active).

On to `Cc1cccc(-c2ccc(NC(=O)C3CCN(C(=O)c4ccc(F)cc4)CC3)cc2)c1`, for which the inhibition was 81.5% (active).

Take `O=C(NCC1(c2ccccc2)CC1)c1cc(Cl)ccc1O`: the inhibition was 94.2% (active).

For `CC(C)CCc1nc(Cn2c(C(F)(F)F)ccc(C(N)=O)c2=O)cs1`, the inhibition was 11.8%.

As for `O=c1ccc(-c2ccc(F)cc2)nn1Cc1ccc(Br)cc1`, the inhibition was 46.8%.

For `O=C(c1ccc2c(c1)CCO2)N1CCOC(c2ccc(Cl)c(Cl)c2)C1` (stereo not given), the inhibition is 7.26%.

As to `CCc1ccc(C(C)NS(=O)(=O)CC2CCCCC2)cc1` (stereo not given), the inhibition is 24.7%.

For the compound `CC(C)CN(CC(=O)Nc1cc(C(C)(C)C)nn1-c1ccc(Cl)c(Cl)c1)C(=O)Nc1ccc(C(F)(F)F)cc1`, the inhibition is 38.3%.

On to `CCc1ccc(S(=O)(=O)Nc2cccc(-c3nc4cccnc4s3)c2C)s1`, for which the inhibition was 62.5% (active).

For the compound `O=C(Nc1ccccc1OCCCc1ccccc1)C1CCOC1` (stereo not given), the inhibition is 83% (active).

On to `CCOC(=O)c1nn(-c2ccccc2)c(=O)cc1NC(=O)c1ccc(C(C)(C)C)cc1`, for which the inhibition was -13.4%.

On to `Cc1ccc(OCC(O)Cn2c(C)cc(=O)n3ncnc23)cc1` (stereo not given), for which the inhibition is -1.37%.

On to `CCC(NC(=O)Nc1ccc(-c2csnn2)cc1)c1nccs1` (stereo not given), for which the inhibition was -4.07%.

Turning to `O=c1oc2c(-c3ccc(Br)cc3)cc(O)cc2s1`, the inhibition was 48.6%.

On to `Fc1ccccc1CSc1ncnc2c1nnn2Cc1ccccc1`, for which the inhibition is 10.4%.

With `O=C(C[P+](c1ccccc1)(c1ccccc1)c1ccccc1)C12CC3CC(CC(C3)C1)C2`, the inhibition was 95.7% (active).

`Clc1cccc(CN2CCCC(Nc3ccccc3)C2)c1` (stereo not given): the inhibition was 59.2% (active).

For `O=C(CC1CCCC1)N1CC=C(c2ccc(O)cc2)CC1`, the inhibition is 41%.

Turning to `Cc1nc(CNc2ccc3c(c2)CCN3C(=O)OC(C)(C)C)cs1`, the inhibition is 29.2%.

`Cc1ccc(Oc2ccc3c(C4CC4)noc3n2)cc1F`: the inhibition was 64.9% (active).

In the case of `Cc1ccc(OCCN(C)Cc2nc(COc3ccccc3)no2)cc1`, the inhibition is 80% (active).

As to `c1nc(NN=C2C3CC4CC(C3)CC2C4)c2c3c(sc2n1)CCC3`, the inhibition was 100% (active).

Consider `C=CCn1c(SCCC#N)nc2sc3c(c2c1=O)CCCC3`, for which the inhibition is 80.7% (active).

As to `O=C(Nc1nnc(C2CC(=O)N(c3ccccc3)C2)o1)C1=COCCO1` (stereo not given), the inhibition was 93.6% (active).

With `CCN(C)CC1CCN(C(=O)CC2CCC(c3ccccc3)CC2)C1` (stereo not given), the inhibition is -3.03%.

Turning to `CC(C)=CCC1=C(O)c2ccccc2C(=O)C1=O`, the inhibition was 101% (active).

Regarding `CCOc1ccc(CCN=C=S)cc1OCC`, the inhibition is 97.5% (active).

In the case of `Cc1ncsc1CCC(=O)N1CCC(C(=O)Nc2cccc(-c3ccco3)c2)CC1`, the inhibition is 86.6% (active).

In the case of `Oc1c(N=Nc2ccc3c(c2)OCCO3)sc2ccccc12`, the inhibition is 38.8%.

Consider `Cc1ccc(C2CC2C(=O)NS(=O)(=O)c2ccc(F)cc2)s1` (stereo not given), for which the inhibition was -6%.

Take `Cc1cc(S(=O)(=O)Nc2cccc(Br)c2)ccc1Br`: the inhibition was 39.6%.
